The source of these data is PubChem BioAssay AID489042 (NMMLSC, 2010).

Structures are written as SMILES. Activity calls are given as the source filed them. Cut-off read from the data, not from the text of the source: active = inhibition score above about 11; inactive = the rest.

The nature of the assay: yeast proliferation inhibition, dose response, BY4741, OD595, 24 h (AID 489042). The following applies: S. cerevisiae BY4741 growth, flow cytometer event count, 7 d (AID 449753), hits give high values.
On to `CC(=O)Nc1ccc2nc3ccccc3nc2c1`, for which the inhibition score was 0 (inactive). As for `O=C1c2c(O)ccc(O)c2C(=O)c2c(NCCNCCO)ccc(NCCNCCO)c21`, the inhibition score is 0 (inactive).

Regarding `Cc1cccc2nc3ccccc3nc12`, the inhibition score is 0 (inactive). The result for `CSc1nnc(-c2ccc([N+](=O)[O-])cc2)o1` reads 0 (inactive). On to `COc1cccc2nc3cc(C)c(C)cc3nc12`, for which the inhibition score was 0 (inactive). The figure for `CC(C)OC(=O)c1ccc2nc3ccccc3nc2c1` is 0 (inactive); for `CN(C)CCNc1ncnc2c1cnn2-c1ccc(Cl)cc1` it is 0 (inactive). The figure for `O=C(O)c1cnc2ccccc2n1` is 0 (inactive); for `C=CCSc1nnc(-c2ccc([N+](=O)[O-])cc2)o1` it is 0 (inactive).

`Cc1cc(C)c2[nH]c3nc(SCC(=O)O)nnc3c2c1`: the inhibition score was 0 (inactive). The figure for `CCN(CC)C(=O)c1cccc2nc3ccccc3nc12` is 0 (inactive).

On to `Cc1cc(C)cc(NC(=O)CN2CCN(c3ccccn3)CC2)c1`, for which the inhibition score is 0 (inactive).

Take `COc1ccc2nc3ccccc3[n+]([O-])c2c1`: the inhibition score is 0 (inactive). With `CCn1c2ccccc2c2n[nH]c(=S)nc21`, the inhibition score was 0 (inactive). The result for `Cc1cc2nc3ccc(N(C)C)cc3nc2cc1N` reads 0 (inactive); that for `O=C(Nc1ccc2nc3ccccc3nc2c1)c1ccccc1`, 0 (inactive). The result for `c1ccc2[nH]c3cc4ncnc4cc3nc2c1` reads 0 (inactive).

`[O-][n+]1c2ccccc2[n+]([O-])c2cc(O)ccc21`: the inhibition score was 0 (inactive). The figure for `CCC(=Nc1ccccc1O)C1=C(O)CC(c2ccccc2)CC1=O` (centres undefined) is 0 (inactive). Regarding `N#CC(c1nc2ccccc2nc1N1CCCC1)S(=O)(=O)c1ccccc1` (centres undefined), the inhibition score was 0 (inactive). The figure for `CC(=O)[C@@]1(O)CCC2C3CC[C@H]4C[C@@H](O)CC[C@]4(C)C3CC[C@@]21C` (some centres undefined) is 0 (inactive); for `O=C(c1cccc2nc3ccccc3nc12)N1CCOCC1` it is 0 (inactive); for `N#CCc1nn(-c2ccccc2)c2ncnc(N)c12` it is 0 (inactive). In the case of `FC(F)(F)c1nc2cc3nc4ccccc4[nH]c3cc2n1`, the inhibition score was 0 (inactive).

Take `CCN(CC)c1ccc2nc3ccc(N)cc3[n+](-c3ccccc3)c2c1`: the inhibition score is 0 (inactive).

For the compound `CC(C)(C)n1nc(-c2ccc(Cl)cc2)c2c(N)ncnc21`, the inhibition score is 0 (inactive).

In the case of `CC(C)(C)Nc1ncnc2c1cnn2-c1ccccc1`, the inhibition score is 0 (inactive).

With `CC(C)CSc1nnc2c3ccccc3n(C)c2n1`, the inhibition score was 0 (inactive). The figure for `CCc1nc(NC(C)(C)C)c2cnn(-c3ccccc3)c2n1` is 0 (inactive).
